A short description of assay [1]: qHTS assay to identify small molecule agonists of H2AX (AID 1224845; active = well fitted activation curve with a large enough effect in the signal ratio in the repeat runs, not every such curve was filed as active; the % refers to the signal ratio; note: potency is the fitted concentration of half-maximal effect). The gist of the method:
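Phospho-H2AX Ser139 measured by HTRF (ex 320 nm; em 665 and 620 nm) after 24 hr antibody incubation. Compounds, 15 concentrations, 0.76% DMSO, were applied to CHO-K1 cells for 3hr at 37C before lysis.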

A short description of assay [2]: qHTS assay to identify small molecule agonists of the hypoxia (HIF-1) signaling pathway (AID 1224846; active = well fitted activation curve with a large enough effect in the signal ratio in the repeat runs, not every such curve was filed as active; the % refers to the signal ratio). The procedure, abridged:
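A low-serum medium (0.5% dialyzed FBS) holding 2,000 HRE-bla ME-180 cells per well is preincubated for 5 hrs, dosed with compounds by pintool, and kept a further 17 hrs at 37C, 5% CO2 before CCF4-AM FRET detection of beta-lactamase.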
(In general: qHTS replaces the single test concentration by a dilution series.)

A short description of assay [3]: qHTS RealTime-Glo MT Cell Viability Assay in HepG2 cells - 24 hour (AID 1224867). Note: nearly all actives have a fitted effect of over 50% in size. Note: potency is the fitted concentration of half-maximal effect. The gist of the method: (§1)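 HepG2 cells were seeded at 600 cells/well together with NanoLuc luciferase and a cell-permeant prosubstrate, preincubated 5 h at 37 C/5% CO2, then pin-dosed with compounds in DMSO. Nonlytic luminescence from viable cells was read at each time point.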
Assay [4] can be described thus: qHTS RealTime-Glo MT Cell Viability Assay in HEK293 cells - 32 hour (AID 1224868). Note: nearly all actives have a fitted effect of over 50% in size. Note: potency is the fitted concentration of half-maximal effect. The procedure, abridged:
(§2)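 HEK293 cells were seeded at 600 cells/well together with NanoLuc luciferase and cell-permeant prosubstrate, preincubated 5 h at 37 C/5% CO2, then given compound in DMSO by pintool. Luminescence from viable-cell prosubstrate reduction was read repeatedly over 40 h.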

Assay [5] can be described thus: A CellTox Green Cytotoxicity Assay to monitor cytotoxicity in HEK293 cells - 0 hour (AID 1224869). Note: nearly all actives have a fitted effect of over 50% in size. The procedure, abridged: (§3)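 Fluorescence intensity, read at 0, 8, 16, 24, 32 and 40 h of compound treatment, reflected dye binding to DNA of dead HEK293 cells; compounds (23 nL, DMSO) were added 5 h after plating cells with reagent.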
A short description of assay [6]: qHTS RealTime-Glo MT Cell Viability Assay in HepG2 cells - 40 hour (AID 1224870). Note: nearly all actives have a fitted effect of over 50% in size. Note: potency is the fitted concentration of half-maximal effect. The procedure, abridged: (§4)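 Real-time viability: cells seeded at 600 per well together with NanoLuc and cell-permeant prosubstrate, compounds added after 5 h incubation. Luminescence tracked at 0, 8, 16, 24, 32 and 40 h of exposure.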
Assay [7] can be described thus: A CellTox Green Cytotoxicity Assay to monitor cytotoxicity in HEK293 cells - 40 hour (AID 1224871). Note: nearly all actives have a fitted effect of over 45% in size. Note: potency is the fitted concentration of half-maximal effect. The gist of the method: as §3
Assay [8] is described as follows: qHTS RealTime-Glo MT Cell Viability Assay in HEK293 cells - 16 hour (AID 1224872). Note: nearly all actives have a fitted effect of over 50% in size. Note: potency is the fitted concentration of half-maximal effect. The gist of the method: as §2
Assay [9] in a line: qHTS RealTime-Glo MT Cell Viability Assay in HepG2 cells - 8 hour (AID 1224873). Note: nearly all actives have a fitted effect of over 55% in size. Note: potency is the fitted concentration of half-maximal effect. The procedure, abridged: as §4
The nature of assay [10]: qHTS RealTime-Glo MT Cell Viability Assay in HEK293 cells - 40 hour (AID 1224874). Note: nearly all actives have a fitted effect of over 50% in size. Note: potency is the fitted concentration of half-maximal effect. The following applies: RealTime-Glo luminescence; max response: stronger effect = lower value. The procedure, abridged: (§5)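 Viable HEK293 cells reduce a cell-permeant prosubstrate; the product diffuses out and is consumed by NanoLuc in the medium to give light. Compounds went in after a 5 h incubation and plates were read over the treatment course.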

Assay [11] is described as follows: A CellTox Green Cytotoxicity Assay to monitor cytotoxicity in HepG2 cells - 16 hour (AID 1224876). Note: nearly all actives have a fitted effect of over 45% in size. Note: potency is the fitted concentration of half-maximal effect. The procedure, abridged:
(§6)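 Using 1536-well format, dye-containing HepG2 suspension was seeded, allowed 5 h at 37 C/5% CO2, dosed by pintool with compounds, positive and negative controls, and imaged for fluorescence across 40 h.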

A short description of assay [12]: qHTS RealTime-Glo MT Cell Viability Assay in HepG2 cells - 32 hour (AID 1224877). Note: nearly all actives have a fitted effect of over 55% in size. Note: potency is the fitted concentration of half-maximal effect. The procedure, abridged:
as §1

The nature of assay [13]: A CellTox Green Cytotoxicity Assay to monitor cytotoxicity in HepG2 cells - 24 hour (AID 1224878). Note: nearly all actives have a fitted effect of over 45% in size. Note: potency is the fitted concentration of half-maximal effect. The procedure, abridged:
as §6

Assay [14] can be described thus: A CellTox Green Cytotoxicity Assay to monitor cytotoxicity in HepG2 cells - 40 hour (AID 1224879). Note: nearly all actives have a fitted effect of over 40% in size. Note: potency is the fitted concentration of half-maximal effect. The gist of the method:
as §6

Assay [15] can be described thus: qHTS RealTime-Glo MT Cell Viability Assay in HEK293 cells - 0 hour (AID 1224880). Note: top concentration of the series differs between compounds; nearly all actives have a fitted effect of over 45% in size. The gist of the method: as §5
Assay [16] is described as follows: qHTS assay to identify small molecule agonists of H2AX - cell viability counter screen (AID 1224847; calls by dose curve; note: nearly all actives have a fitted effect of over 30% in size; note: potency is the fitted concentration of half-maximal effect). The procedure, abridged:
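Viability of CHO-K1 (wild type) cells after 3 hr compound exposure was measured by CellTiter-Glo luminescence.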

Assay [17] in a line: A CellTox Green Cytotoxicity Assay to monitor cytotoxicity in HEK293 cells - 24 hour (AID 1224875). Note: nearly all actives have a fitted effect of over 45% in size. The gist of the method: as §3
The nature of assay [18]: qHTS assay to identify small molecule antagonists of the estrogen related receptor (ERR) signaling pathway from Tox21 library (AID 1224848). Note: nearly all actives have a fitted effect of over 50% in size. Note: potency is the fitted concentration of half-maximal effect. The procedure, abridged: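 Reading was by luminescence 30 min after ONE-Glo addition. Before that, ERR cells at 2,000 per well had rested 6 h at 37 C/5% CO2 and then received pin-tooled compounds in DMSO for 18 h at 37 C.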
Assay [19] in a line: qHTS assay to identify small molecule agonists of the estrogen related receptor (ERR) signaling pathway from Tox21 library (AID 1224849; calls by dose curve; note: nearly all actives have a fitted effect of over 15% in size). The following applies: ERR reporter cell line, ONE-Glo luciferase, 18 h. The procedure, abridged: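 Screening used an NTP-provided ERR luciferase cell line. Compounds in DMSO were added 6 h after seeding and left 18 h at 37 C before a 30 min ONE-Glo step and luminescence reading.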

Here are results for eleven compounds from PubChem BioAssay (Tox21).

Several values for one entry are separate records, joined by “and”; a condition that tells them apart may be missing. Identical values can stand only once. Inconclusive results are not listed. The source holds several records for some structures; these can differ, active in one and inactive in another. Activity calls are given as the source filed them. Unless noted, calls come from the whole dose curve; as a rule, active = well fitted curve in the direction sought with a large enough effect in the repeat runs; inconclusive = weak or mixed curves; inactive = no such curve, though single readings can be large; an effect the other way counts as inactive or inconclusive.
% is set by controls: 0 for no effect and ±100 for the full control effect.

For `CCCN(CCC)c1c([N+](=O)[O-])cc(C(C)C)cc1[N+](=O)[O-]`, the Potency entry in assay [1], in assay [3], in [4], in assay [5], in assay [6] and in [7] was “inactive” in each case. In addition, the Potency entry in assay [8], in assay [9], in assay [11], in assay [12], in assay [13] and in assay [14] was “inactive” throughout. Also, the result in assay [2] and in [15] was inactive. The max response in [10] is 9.58% (inactive).

With `CCN(C(C)=O)c1cccc(-c2ccnc3c(C#N)cnn23)c1`, the Potency result in assay [1], in assay [16], in assay [3], in assay [4], in assay [5] and in assay [6] was “inactive” in each case. Also, the Potency result in [8], in assay [9], in assay [17], in assay [11], in [12] and in [13] was “inactive” throughout. The outcome in assay [2] and in [15] was inactive. Moreover, the max response in assay [10] was -13.6% (inactive).

On to `O=[N+]([O-])O[C@H]1CO[C@H]2[C@@H]1OC[C@H]2O[N+](=O)[O-]`, for which the Potency entry in [1], in assay [16], in [18], in assay [4], in assay [5] and in [6] was “inactive” each time. The Potency entry in assay [7], in [8], in [9], in [11], in [12] and in [13] was “inactive” in each case. In addition, the Potency entry in [14] is “inactive”. In addition, the activity change, positive = activation in assay [19] (at 42.5 µM (top of the series)) was 4.43% (inactive). Besides, the max response in assay [10] is 6.05% (inactive). The compound was classed as inactive in assay [15].

Take `N#CC(C#N)=Cc1ccc(O)c(O)c1`: in assay [2], the call was inactive. Also, the Potency result in assay [4], in assay [6], in assay [7], in [8], in assay [9] and in [17] was “inactive” in each case. In addition, the Potency entry in [11], in assay [12], in assay [13] and in assay [14] was “inactive” in each case. In addition, in [10], the max response was -6.83% (inactive).

Take `O=C(O)COc1cc(Cl)c(Cl)cc1Cl`: the Potency entry in assay [1], in [18], in assay [3], in assay [6], in assay [7] and in [8] was “inactive” in each case. Also, the Potency entry in assay [9], in assay [17], in assay [11], in assay [12] and in assay [13] was “inactive” in each case. Further, the compound was called inactive in assay [2] and in assay [15]. In assay [19] (at 92.4 µM (top of the series)), the activity change, positive = activation was -7.72% (inactive) and -14.1% (inactive). In addition, the Potency result in [4] is “inactive and 15.5 µM (active)”; in [10] it was 15.5 µM (active). In addition, the max response in assay [10] was 6.38% (inactive).

With `Cc1cnc(C2=NC(C)(C(C)C)C(=O)N2)c(C(=O)O)c1` (configuration not stated), the Potency entry in assay [1], in assay [16], in [3], in assay [4], in assay [6] and in assay [8] was “inactive” in each case. The Potency entry in [9], in assay [17], in assay [11], in [12], in assay [13] and in assay [14] was “inactive” in each case. Besides, the compound was called inactive in [2] and in [15]. Moreover, the max response in [10] is 12.6% (inactive).

As for `CCCC[P+](CC)(CCCC)CCCC` (tested in a mixture with another compound), the compound was called inactive in assay [2] and in [15]. For the same compound, the Potency result in assay [16], in assay [3], in assay [6], in assay [7], in assay [9] and in assay [11] was “inactive” throughout. In addition, the Potency entry in assay [12], in assay [13] and in assay [14] was “inactive” throughout.

Take `O=C=NC1CCCCC1`: the Potency entry in assay [1], in assay [16], in [18], in assay [3], in [4] and in assay [5] was “inactive” each time. Also, the Potency entry in [6], in [8], in assay [9], in assay [11], in [12] and in assay [13] was “inactive” throughout. For the same compound, the Potency result in [14] is “inactive”. In addition, the result in assay [2] and in assay [15] was inactive. Further, in assay [10], the max response is 8% (inactive).

Take `C[CH2][Hg][S]c1ccccc1C(=O)O`: the Potency in assay [1] was 4.01 µM (active); in assay [16], 17.9 µM (active) and 24.7 µM (active); in assay [18], “inactive and 16.8 µM (active)”; in assay [3] it was 2.19 µM (active) and 2.13 µM (active); in [4] it was 977 nM (active) and 1.07 µM (active); in [6] it was 2.19 µM (active) and 2.39 µM (active). The Potency in [7] is 6.92 µM (active) and 4.77 µM (active); in assay [8], 1.23 µM (active) and 2.13 µM (active); in assay [9] it was 3.47 µM (active) and 2.13 µM (active); in assay [10], 871 nM (active) and 952 nM (active); in assay [11], 3.89 µM (active) and 2.39 µM (active); in assay [12], 2.19 µM (active) and 2.13 µM (active). Also, the Potency was 5.49 µM (active) and 2.39 µM (active) in assay [13]; 1.95 µM (active) and 2.13 µM (active) in [14]. Also, the activity change, positive = activation is -75.4% (inactive) in assay [19] (at 42.5 µM (top of the series)) and -77.1% (inactive) in assay [19] (at 92.4 µM (top of the series)). Besides, in assay [5], the Potency entry was “inactive”. Moreover, in [15], the result was inactive.

In the case of `CC(=O)NNc1ccccc1`, the call in assay [2] and in [15] was inactive. For the same compound, in [18], the Potency is 4.82 µM (active). The activity change, positive = activation in assay [19] (at 92.4 µM (top of the series)) was -40.3% (inactive). Also, the Potency result in assay [3], in assay [4], in assay [6], in assay [7], in assay [8] and in [9] was “inactive” each time. Moreover, the Potency result in assay [17], in assay [11], in assay [12], in [13] and in assay [14] was “inactive” throughout. Moreover, the max response in [10] was 2.64% (inactive).

For the compound `CC(Oc1cccc(Cl)c1)C(=O)O` (configuration not stated), the Potency entry in assay [1], in assay [16], in assay [3], in assay [4], in [6] and in assay [7] was “inactive” throughout. Also, the Potency entry in assay [8], in assay [9], in assay [17], in [11], in assay [12] and in assay [13] was “inactive” each time. Also, in assay [14], the Potency result was “inactive”. The result in assay [2] and in assay [15] was inactive. In addition, the max response in assay [10] is 9.01% (inactive).
